According to PubChem BioAssay (Tox21):
Several values for one entry are separate records, joined by “and”; a condition that tells them apart may be missing. Equal entries are not always repeated. Inconclusive results are not listed. Activity calls are given as the source filed them. Unless noted, the call rests on the fitted dose curve.

Key:
[1] = Nuclear factor erythroid 2-related factor 2/antioxidant responsive element (Nrf2/ARE) small molecule agonists: qHTS cell viability counter screen in human keratinocytes (AID 1919968; active means well fitted curve in the direction sought with a large enough effect in the repeat runs; an effect the other way counts as inactive or inconclusive; further: nearly all actives have a fitted effect of over 55% in size; further: potency means the concentration at half of the fitted maximal effect)
Procedure, shortened: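 KeratinoSens cells (HaCaT keratinocytes stably carrying an ARE-luciferase reporter) were seeded at 1,500 cells/well and rested 5 h at 37 C/5% CO2. They were then exposed to compounds in DMSO for 23 h. Viability was read by CellTiter-Fluor fluorescence after 1 h.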

[2] = Nuclear factor erythroid 2-related factor 2/antioxidant responsive element (Nrf2/ARE) small molecule agonists: luciferase reporter gene qHTS assay in human keratinocytes (AID 1919969); further: nearly all actives have a fitted effect of over 35% in size; further: potency means the concentration at half of the fitted maximal effect
[3] = molecular target: Gonadotropin-releasing hormone receptor (Homo sapiens) (UniProt P30968); experiment: Human gonadotropin-releasing hormone receptor (GnRHR) small molecule agonists, calcium flux assay in GnRHR-HEK293 cells (AID 1920063); further: nearly all actives have a fitted effect of over 35% in size
Sequence of Gonadotropin-releasing hormone receptor (Homo sapiens) (P30968 whole entry, looked up): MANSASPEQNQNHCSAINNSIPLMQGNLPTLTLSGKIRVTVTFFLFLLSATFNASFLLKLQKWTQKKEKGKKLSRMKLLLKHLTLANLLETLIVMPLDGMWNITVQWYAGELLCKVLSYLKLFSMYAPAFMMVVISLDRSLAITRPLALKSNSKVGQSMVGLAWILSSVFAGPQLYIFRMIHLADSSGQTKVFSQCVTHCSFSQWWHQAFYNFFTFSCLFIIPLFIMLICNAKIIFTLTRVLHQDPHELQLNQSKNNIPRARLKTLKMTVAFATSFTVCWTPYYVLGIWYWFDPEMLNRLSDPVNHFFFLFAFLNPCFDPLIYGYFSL
Procedure, shortened: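 HEK293 cells stably expressing human GnRHR were plated 18 h at 37 °C, loaded with calcium dye 1 h at 37 °C, then given compound in agonist mode; fluorescence (Ex/Em 480/540) read kinetically for 3 min at 1 s intervals.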

[4] = molecular target: KiSS-1 receptor (Homo sapiens) (UniProt Q969F8); experiment: Human kisspeptin (KISS1R) small molecule agonists, calcium flux assay in KISS1R-HEK293 cells (AID 1920064; active means well fitted curve in the direction sought with a large enough effect in the repeat runs; an effect the other way counts as inactive or inconclusive)
Sequence of KiSS-1 receptor (Homo sapiens) (Q969F8 whole entry, looked up): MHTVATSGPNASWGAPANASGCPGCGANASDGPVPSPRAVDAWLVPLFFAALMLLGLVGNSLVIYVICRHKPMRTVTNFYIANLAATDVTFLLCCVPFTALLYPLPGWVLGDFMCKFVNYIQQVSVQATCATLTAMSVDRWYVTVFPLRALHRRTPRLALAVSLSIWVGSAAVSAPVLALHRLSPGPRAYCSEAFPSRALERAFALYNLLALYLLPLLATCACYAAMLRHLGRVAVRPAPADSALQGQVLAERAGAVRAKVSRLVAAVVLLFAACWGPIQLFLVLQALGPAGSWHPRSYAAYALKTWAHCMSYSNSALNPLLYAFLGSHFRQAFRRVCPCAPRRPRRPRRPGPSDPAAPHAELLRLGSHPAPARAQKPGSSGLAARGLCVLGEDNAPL
Procedure, shortened: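 HEK293 cells stably expressing human KISS1R were plated 18 h at 37 °C, loaded with calcium dye for 1 h at 37 °C, then given compound by pin tool. Fluorescence (Ex/Em 480/540) was read kinetically for 3 min.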

[5] = p53 small molecule agonists, cell-based qHTS assay with human liver microsomes (AID 1963577);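 further: p53 response element beta-lactamase reporter cells with liver microsomes plus NADPH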
Procedure, shortened: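 Steps: plate p53RE-bla cells, incubate 5 h at 37 C; add compound in DMSO; add microsomes (0.5 mg/mL final) and NADPH (0.5 mg/mL final); incubate 16 h at 37 C; add LiveBLAzer, 2 h RT; read fluorescence.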

[6] = p53 small molecule agonists, cell-based qHTS assay with human liver microsomes: qHTS cell viability counter screen (AID 1963579); further: nearly all actives have a fitted effect of over 45% in size; further: potency means the concentration at half of the fitted maximal effect
Procedure, shortened: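 After the 460/530 nm beta-lactamase read, CellTiter-Glo was added to the same wells and luminescence measured after 30 min at room temperature, giving viability of p53RE-bla cells treated 16 h with compounds plus microsomes and NADPH.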

[7] = p53 small molecule agonists, cell-based qHTS assay with rat liver microsomes: qHTS cell viability counter screen (AID 1963580); further: nearly all actives have a fitted effect of over 45% in size
Procedure, shortened: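 p53RE-bla HCT-116 cells (4,000/well) rested 5 h at 37 C, then given Tox21 compounds in DMSO with rat liver microsomes (0.5 mg/mL final) plus NADPH (0.5 mg/mL final) for 16 h at 37 C. Viability read by CellTiter-Glo luminescence after 30 min at room temperature.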

[8] = p53 small molecule agonists, cell-based qHTS assay (AID 1963582; active means well fitted activation curve with a large enough effect in the signal ratio in the repeat runs, not every such curve was filed as active; the % refers to the signal ratio)
Procedure, shortened: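 p53RE-bla beta-lactamase reporter cells rested 5 h at 37 C/5% CO2, then received compounds in DMSO by pin transfer and were incubated 16 h at 37 C. LiveBLAzer B/G FRET substrate was loaded for 2 h at room temperature before fluorescence reading.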

[9] = molecular target: 5-hydroxytryptamine receptor 2A (Homo sapiens) (UniProt P28223); experiment: 5-hydroxytryptamine receptor 2A (HTR2A) small molecule antagonists, cell-based qHTS assay (AID 1963586); further: nearly all actives have a fitted effect of over 45% in size; further: potency means the concentration at half of the fitted maximal effect
Sequence of 5-hydroxytryptamine receptor 2A (Homo sapiens) (P28223 whole entry, looked up): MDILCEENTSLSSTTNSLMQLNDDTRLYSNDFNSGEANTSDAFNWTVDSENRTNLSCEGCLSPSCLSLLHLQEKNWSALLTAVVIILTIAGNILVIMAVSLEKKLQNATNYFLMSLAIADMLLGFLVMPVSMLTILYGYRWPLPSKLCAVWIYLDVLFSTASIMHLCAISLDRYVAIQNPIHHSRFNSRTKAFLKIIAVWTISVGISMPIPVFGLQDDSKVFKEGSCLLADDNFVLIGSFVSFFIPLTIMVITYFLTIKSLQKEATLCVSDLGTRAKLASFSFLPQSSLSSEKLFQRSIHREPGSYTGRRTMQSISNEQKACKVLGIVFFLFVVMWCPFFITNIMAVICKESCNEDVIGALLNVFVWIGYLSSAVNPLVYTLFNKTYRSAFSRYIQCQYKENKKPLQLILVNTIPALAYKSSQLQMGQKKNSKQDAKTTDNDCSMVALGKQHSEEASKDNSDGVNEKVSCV
Procedure, shortened: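 Antagonist-mode intracellular calcium assay: DOI (4 nM) added after 5 min compound pre-incubation at room temperature to dye-loaded HTR2A-CHO cells. Fluorescence followed for 3 min, sampled every second.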

[10] = molecular target: 5-hydroxytryptamine receptor 2A (Homo sapiens) (UniProt P28223); experiment: 5-hydroxytryptamine receptor 2A (HTR2A) small molecule agonists, cell-based qHTS assay (AID 1963587); further: nearly all actives have a fitted effect of over 30% in size
Procedure, shortened: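 HTR2A-CHO cells, plated 18 h at 37 C/5% CO2, dye-loaded 1 h at 37 C; compounds in DMSO added by pin tool (agonist mode). Intracellular calcium flux read as kinetic fluorescence on FDSS over 2 min at 1 s intervals.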

[11] = molecular target: Muscarinic acetylcholine receptor M1 (Homo sapiens) (UniProt P11229); experiment: Cholinergic receptor muscarinic 1 (CHRM1) small molecule antagonists, cell-based qHTS assay (AID 1963588); further: nearly all actives have a fitted effect of over 40% in size
Sequence of Muscarinic acetylcholine receptor M1 (Homo sapiens) (P11229 whole entry, looked up): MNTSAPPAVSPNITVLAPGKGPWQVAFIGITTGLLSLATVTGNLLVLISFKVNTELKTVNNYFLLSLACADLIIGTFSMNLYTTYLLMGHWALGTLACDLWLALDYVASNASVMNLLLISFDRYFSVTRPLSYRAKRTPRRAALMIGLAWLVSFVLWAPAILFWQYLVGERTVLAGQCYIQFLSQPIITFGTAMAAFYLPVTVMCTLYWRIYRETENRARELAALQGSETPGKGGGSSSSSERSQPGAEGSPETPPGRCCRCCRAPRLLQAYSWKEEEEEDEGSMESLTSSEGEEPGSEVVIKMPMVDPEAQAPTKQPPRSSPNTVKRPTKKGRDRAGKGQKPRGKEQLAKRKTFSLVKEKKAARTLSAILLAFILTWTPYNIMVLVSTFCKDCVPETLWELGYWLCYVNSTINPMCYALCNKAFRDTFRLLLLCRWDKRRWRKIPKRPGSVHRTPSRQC
Procedure, shortened: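 CHRM1-CHO calcium-flux assay, antagonist mode. Cells were seeded 18 h, dye-loaded 1 h at 37 C and given compound for 5 min at RT, then acetylcholine was added at 50nM. FDSS fluorescence was read 3 min; 15 concentrations, three runs.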

[12] = molecular target: Muscarinic acetylcholine receptor M1 (Homo sapiens) (UniProt P11229); experiment: Cholinergic receptor muscarinic 1 (CHRM1) small molecule agonists, cell-based qHTS assay (AID 1963589); further: nearly all actives have a fitted effect of over 35% in size
Procedure, shortened: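 CHO cells stably expressing human CHRM1, seeded 18 h at 37 C/5% CO2, dye-loaded 1 h at 37 C, then given compound in agonist mode; intracellular calcium fluorescence read kinetically at 1 s intervals. Fifteen concentrations, three independent runs.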

[13] = cAMP Responsive Elements (CRE) small molecule agonists, cell-based qHTS assay (AID 1963590)
Procedure, shortened: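 CRE-bla HEK 293T cells in DMEM with 10% dialyzed FBS, NEAA, pyruvate and 25 mM HEPES were plated 18 h at 37 C/5% CO2, then exposed to compounds in DMSO for 3 h before LiveBLAzer B/G FRET substrate addition.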

[14] = cAMP Responsive Elements (CRE) small molecule antagonists, cell-based qHTS assay (AID 1963591; active means well fitted inhibition curve with a large enough effect in the signal ratio in the repeat runs, not every such curve was filed as active; the % refers to the signal ratio)
Procedure, shortened: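 CRE-bla HEK293T cells were plated 18 h at 37 °C/5% CO2, pinned with compound in DMSO, then stimulated with NKH477 at 0.25 uM final for 3 h. LiveBLAzer B/G FRET substrate was added and plates incubated 2 h at room temperature.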

[15] = molecular target: Beta-2 adrenergic receptor (Homo sapiens) (UniProt P07550); experiment: Adrenergic beta2 receptor (ADRB2) small molecule antagonists, cell-based qHTS assay (AID 1963592); further: series mostly up to about 92 µM; nearly all actives have a fitted effect of over 50% in size
Sequence of Beta-2 adrenergic receptor (Homo sapiens) (P07550 whole entry, looked up): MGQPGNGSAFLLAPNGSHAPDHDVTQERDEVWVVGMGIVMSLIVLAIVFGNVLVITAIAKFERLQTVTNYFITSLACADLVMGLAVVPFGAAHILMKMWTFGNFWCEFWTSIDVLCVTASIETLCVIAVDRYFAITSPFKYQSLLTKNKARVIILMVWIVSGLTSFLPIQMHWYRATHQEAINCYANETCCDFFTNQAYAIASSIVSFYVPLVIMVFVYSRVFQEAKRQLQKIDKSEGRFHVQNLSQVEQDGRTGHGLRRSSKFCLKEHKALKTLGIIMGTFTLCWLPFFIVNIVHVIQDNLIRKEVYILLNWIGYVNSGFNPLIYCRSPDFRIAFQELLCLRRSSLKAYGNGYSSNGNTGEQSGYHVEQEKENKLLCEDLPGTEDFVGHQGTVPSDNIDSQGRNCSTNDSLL
Procedure, shortened: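 Cells (CHO, stable ADRB2 overexpression) incubated 18-20hr at 37C; compounds added from DMSO; agonist mix (1nM isoproterenol, 100uM IBMX, 25uM Ro-20-1724) added; 0.5hr RT; d2-cAMP and anti-cAMP-cryptate added; 1hr RT; 665/615 nm read.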

[16] = molecular target: D(2) dopamine receptor (Homo sapiens) (UniProt P14416); experiment: Dopamine D2 receptor (DRD2) small molecule agonists, cell-based qHTS assay (AID 1963594); further: nearly all actives have a fitted effect of over 35% in size
Sequence of D(2) dopamine receptor (Homo sapiens) (P14416 whole entry, looked up): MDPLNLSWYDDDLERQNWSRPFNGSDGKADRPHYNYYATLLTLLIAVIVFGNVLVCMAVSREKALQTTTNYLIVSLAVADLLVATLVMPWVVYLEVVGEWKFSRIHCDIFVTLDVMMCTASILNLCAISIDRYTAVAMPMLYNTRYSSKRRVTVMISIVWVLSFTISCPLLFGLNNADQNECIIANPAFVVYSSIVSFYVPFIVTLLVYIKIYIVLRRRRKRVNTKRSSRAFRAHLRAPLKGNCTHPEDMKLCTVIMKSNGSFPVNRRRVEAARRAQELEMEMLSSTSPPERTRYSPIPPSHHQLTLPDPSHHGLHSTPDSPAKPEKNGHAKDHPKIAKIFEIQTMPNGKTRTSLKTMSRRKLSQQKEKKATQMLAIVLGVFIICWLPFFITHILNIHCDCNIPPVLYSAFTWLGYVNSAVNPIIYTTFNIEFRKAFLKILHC
Procedure, shortened: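 HEK293 cells stably expressing DRD2 were cultured 24 h at 37 C, then given Ro20-1724 (0.1 mM final) and compounds for 10 min at room temperature. NKH477 (200nM) was then added for 30 min. cAMP was read by HTRF.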

[17] = p53 small molecule agonists, cell-based qHTS assay: qHTS cell viability counter screen (AID 1963581); further: nearly all actives have a fitted effect of over 45% in size; further: potency means the concentration at half of the fitted maximal effect
Procedure, shortened: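 p53RE-bla HCT-116 cells were exposed to compounds for 16 h at 37 C; after the beta-lactamase FRET read in the same wells, CellTiter-Glo was added and luminescence (intracellular ATP) read after 30 min at room temperature.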

[18] = molecular target: Beta-2 adrenergic receptor (Homo sapiens) (UniProt P07550); experiment: Adrenergic beta2 receptor (ADRB2) small molecule agonists, cell-based qHTS assay (AID 1963593);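 further: CHO cells stably overexpressing human ADRB2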
Procedure, shortened: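 CHO cells stably over-expressing ADRB2 were plated overnight at 37C, then dosed with compounds plus a stimulation mix containing 100uM IBMX and 25uM Ro-20-1724 for 0.5hr at room temperature. cAMP was measured by HTRF competition, 1hr.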

[19] = molecular target: D(2) dopamine receptor (Homo sapiens) (UniProt P14416); experiment: Dopamine D2 receptor (DRD2) small molecule antagonists, cell-based qHTS assay (AID 1963595; active means well fitted inhibition curve with a large enough effect in the signal ratio in the repeat runs, with a control signal flat; the % refers to the signal ratio; further: potency means the concentration at half of the fitted maximal effect)
Procedure, shortened: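 DRD2-HEK293; 0.1 mM Ro20-1724; cpd 10 min RT; NKH477 200 nM + quinpirole 12 nM, 30 min RT; HTRF cAMP (cAMP-d2/anti-cAMP cryptate), 665/620 nm ratio after 1 h.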

[20] = p53 small molecule agonists, cell-based qHTS assay with rat liver microsomes (AID 1963578)
Procedure, shortened: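 Metabolic activation is supplied by rat liver microsomes with NADPH (each 0.5 mg/mL final). p53RE-bla cells incubate with compound 16 h at 37 C; reporter activity is measured by LiveBLAzer fluorescence.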

Measured: Potency

CCN1CCC[C@H]1CNC(=O)c1c(O)c(Cl)cc(Cl)c1OC
active: [9] 18.3 µM
not listed: [17] | [18] | [19] | [20]
inactive: all other assays above

CCOC(=O)c1ccccc1C
not listed: [20]
inactive: all other assays above

CC(C)(C)c1ccc(C=O)cc1
not listed: [4]
inactive: all other assays above

N#[N+]c1ccc2c(S(=O)(=O)[O-])cccc2c1O
not listed: [8] | [18] | [20]
inactive: all other assays above

CCC(C)(C)C1CCC(OC)CC1 (stereo not drawn)
not listed: [4]
inactive: all other assays above

CCC(=O)c1ccc(O)cc1
not listed: [5] | [8]
inactive: all other assays above

O=C(O)c1ccc(O)cc1O
not listed: [6]
inactive: all other assays above

CCCCCCCCCCCCCCC(=O)NC(CO)CCCCCCCCCCCCCC (stereo not drawn)
not listed: [4]
inactive: all other assays above

Nc1ccncc1N
not listed: [4]
inactive: all other assays above

C=C(C)[C@@H]1CCC2=CC(=O)C[C@@H](C)[C@]2(C)C1
not listed: [7] | [11]
inactive: all other assays above

C=CC(=O)OCC(CO)(COC(=O)C=C)COC(=O)C=C
active: [1] 4.87 µM and 12.2 µM | [2] 4.87 µM and 6.11 µM | [6] 45.9 µM and 9.13 µM | [17] 16.3 µM and 10.2 µM | [19] 54.6 µM and 21.7 µM
inactive: [3] | [4] | [9] | [10] | [11] | [12] | [15] | [16]

CCOc1ncc(F)c(=O)[nH]1
not listed: [4] | [19]
inactive: all other assays above

Cc1ccc(C(C)NC(=O)[C@@H](NC(=O)OC(C)C)C(C)C)cc1 (stereo partly drawn)
not listed: [6] | [12] | [18] | [19]
inactive: all other assays above

CC(C)(O)C#CC(C)(C)O
not listed: [6] | [18]
inactive: all other assays above
